HT1080 IDH1KD tx = qHTS for induction of synthetic lethality in tumor cells producing 2HG: qHTS for the HT-1080-IDH1KD cell line | HT-1080 IDH1 knockdown viability, ATP luminescence, 48 h | hit rate 2% among 360,000 | AID 686971, 2013 | Potency, µM (series often up to 46.1 µM), without a hit: at the highest dose activity, negative = toxicity, hits mostly cytotoxic;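 further: potency means the concentration at half of the fitted maximal effect; 0% = DMSO wells and -100% = cell-free medium wells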
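Knockdown cells (IDH1KD HT-1080) received compounds 2 h after plating at 750 cells/well and were kept 48 h at 37 °C in 5% FBS RPMI. A CellTiter-Glo luminescence read gave % activity for curve fitting.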
HT1080-NT tox = qHTS for induction of synthetic lethality in tumor cells producing 2HG: qHTS for the HT-1080-NT fibrosarcoma cell line. HT-1080-NT fibrosarcoma viability, CellTiter-Glo ATP luminescence, 48 h. hit rate 1.6% among 360,000. Potency, µM (series often up to 46.1 µM), for inactives: at the highest dose activity, negative = less viability, hits mostly cytotoxic. AID 686970, 2013;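 further: NT is the 2HG producing partner of a matched IDH1 knockdown line; potency means the concentration at half of the fitted maximal effect; 0% = DMSO-treated cells and -100% = media-only wells without cells; nearly all actives have a fitted effect of over 55% in size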
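750 cells/well, RPMI + 5% FBS; 2 h settle, compound pin-transfer, 48 h at 37 degrees C. CellTiter-Glo 10 min RT, luminescence. Normalized to DMSO and media-only wells.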
DT40 TDP1 CPT = qHTS for Inhibitors of human tyrosyl-DNA phosphodiesterase 1 (TDP1): qHTS in cells in presence of CPT; hit rate 12% among 420,000; chicken DT40 Tdp1-/-;hTDP1 cells + 20 nM CPT, ATP luminescence, 48 h; Potency, µM (top dose mostly 46.2 µM), for inactives: at the highest dose activity change, negative = growth inhibition, actives largely listed as inhibitors; further: potency means the concentration at half of the fitted maximal effect; nearly all actives have a fitted effect of over 55% in size
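Chicken DT40 Tdp1-/- cells complemented with human TDP1, 400 cells/well, exposed to compounds plus 20 nM camptothecin for at least 48 h at 37 C; viability read as ATP content by CellTiter-Glo luminescence.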
ALOX12 inh = Primary qHTS assay for inhibitors of human arachidonate 12S-lipoxygenase (ALOX12): Round 2; Potency, µM (top dose mostly 108 µM), for the others: at the highest dose activity change, negative = inhibition, most hits filed as inhibitors; hit rate 1.1% among 580,000; purified 12hLO, xylenol orange hydroperoxide absorbance; Polyunsaturated fatty acid lipoxygenase ALOX12 (Homo sapiens), P18054; further: potency means the concentration at half of the fitted maximal effect
Target sequence (P18054 whole entry, looked up): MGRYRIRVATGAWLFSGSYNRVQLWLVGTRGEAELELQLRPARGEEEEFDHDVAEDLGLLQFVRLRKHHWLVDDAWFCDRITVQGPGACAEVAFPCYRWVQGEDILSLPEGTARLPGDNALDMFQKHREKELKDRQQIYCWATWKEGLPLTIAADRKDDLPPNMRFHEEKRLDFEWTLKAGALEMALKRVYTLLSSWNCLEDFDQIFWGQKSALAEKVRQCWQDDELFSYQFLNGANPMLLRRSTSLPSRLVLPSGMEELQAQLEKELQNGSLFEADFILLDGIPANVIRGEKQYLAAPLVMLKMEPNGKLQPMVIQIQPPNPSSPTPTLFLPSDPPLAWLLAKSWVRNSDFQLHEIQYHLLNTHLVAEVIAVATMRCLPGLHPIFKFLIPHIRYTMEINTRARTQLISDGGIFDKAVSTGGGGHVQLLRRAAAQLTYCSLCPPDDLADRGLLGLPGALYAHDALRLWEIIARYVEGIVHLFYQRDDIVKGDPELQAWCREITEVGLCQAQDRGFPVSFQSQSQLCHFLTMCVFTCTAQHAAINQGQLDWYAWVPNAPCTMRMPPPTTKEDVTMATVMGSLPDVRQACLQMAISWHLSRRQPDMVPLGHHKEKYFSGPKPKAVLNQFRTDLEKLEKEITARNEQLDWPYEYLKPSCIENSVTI
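Hydroperoxide product was detected by ferrous iron/xylenol orange as the 573 to 405 nm absorbance ratio. Arachidonic acid at 40 uM (final) was turned over for 30 min at room temperature by 150 nM human 12hLO, pH 7.0 Hepes buffer, after 15 min compound preincubation.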
IL1B secr inh = qHTS for Inhibitors of Inflammasome Signaling: IL-1-beta AlphaLISA Primary Screen; THP-1 LPS/ATP IL-1B secretion, AlphaLISA, 16 h; active compounds read low; activity change, % at 57.5 µM; hit rate 4.7% among 360,000; in the data active means activity change below about -50%; inconclusive means mostly about -30% to -49%
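Secreted IL-1B measured by AlphaLISA bead assay after 16 h compound exposure of THP-1 cells; compounds (final up to 57.5 uM) added 1 h before LPS (250 ng/mL) and ATP (1.25 mM) stimulation; lower signal means less secretion.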
TDP1 cell noCPT = qHTS for Inhibitors of human tyrosyl-DNA phosphodiesterase 1 (TDP1): qHTS in cells in absence of CPT; hit rate 15% among 420,000; DT40 Tdp1-/- hTDP1 cells, no CPT, ATP luminescence, 48 h; Potency, µM (highest dose often 46.2 µM), for the others: at the highest dose activity change, negative = growth inhibition, usual class: inhibitors; further: potency means the concentration at half of the fitted maximal effect; nearly all actives have a fitted effect of over 55% in size
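Cells were dispensed at 400 per well, compounds added by pin tool, plates incubated ≥48 hr at 37 °C, then CellTiter-Glo added for 30 min at room temperature before luminescence reading. Line: DT40 Tdp1-/- complemented with hTDP1; camptothecin omitted.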
Starred values were filed as active, the others as inactive; i = inactive; ? = inconclusive; · = no result shown; [ ] = another dose, or the depositor's remark. Shown is part of a subset that was picked to be rich in hits. Unless noted, the call rests on the fitted dose curve; in most records, active means well fitted curve in the direction sought with a large enough effect; inconclusive means small, poorly fitted or top-dose-only effect, or another doubt; inactive means no such curve, though single readings can be large; an effect the other way counts as inactive or inconclusive. Unless noted, on the % scale 0 is the no-effect control and ±100 the full control effect.

SMILES	HT1080 IDH1KD tx	HT1080-NT tox	DT40 TDP1 CPT	ALOX12 inh	IL1B secr inh	TDP1 cell noCPT
CC1CCCN(C(=O)c2ccc3c(=O)n(Cc4ccc5c(c4)OCO5)c(=S)[nH]c3c2)C1 (stereo not drawn)	-23%	?	16µM*	-6%	?	23µM*
COc1ccc2cc(C(=O)C3CCCN(Cc4ccccn4)C3)ccc2c1 (stereo not drawn)	-20%	-20%	?	0%	-27	18µM*
Cc1ccc(NCC(=O)N/N=C/c2cccc(Oc3ccccc3)c2)cc1	-13%	-13%	?	29%	-77*	?
CCCCNC(=O)COC(=O)c1c2c(nc3ccccc13)/C(=C/c1cccs1)CC2	?	-22%	23µM*	-17%	-27	?
CCOc1ccc(CCNC(=O)c2c(C)nn(-c3ccccc3)c2Cl)cc1OCC	-7%	-7%	16µM*	10%	26	?
CN1CCN(c2ccc(C(CC(N)=O)NC(=O)c3ccccc3)cc2[N+](=O)[O-])CC1 (stereo not drawn)	6%	6%	4%	-13%	15	-22%
O=C(NC12CC3CC(CC(C3)C1)C2)c1ccc(F)cc1	·	·	·	-21%	·	·
CC1CCN(c2ccc(NC(=O)C(Cc3ccccc3)NC(=O)c3cccs3)cc2)CC1 (stereo not drawn)	·	·	·	-10%	·	·
COc1ccccc1-n1cnc2cc(NCc3ccco3)ccc21	?	5.2µM*	1.5µM*	0%	-4	1.3µM*
CN(Cc1cccnc1)c1nc2c(c(=O)[nH]1)CCN(CC1CCCCC1)CC2	·	·	·	4%	·	·
NC(=O)C1CCN(C(=O)c2ccc3ccn(Cc4ccccc4)c3c2)CC1	·	·	·	12%	·	·
COC1C=CC=C(C)C(=O)NC2=CC(=O)C(N)=C(CC(C)CC(OC)C(O)C(C)C=C(C)C1OC(N)=O)C2=O (stereo not drawn)	0.041µM*	?	0.16µM*	-29%	-92*	0.18µM*
Cc1ccc(-c2cc(-c3ccccc3Cl)[nH]n2)c(O)c1	11µM*	?	?	?	1	?
O=C(c1ccccc1Cl)N1C[C@@H](CO)[C@H](c2ccncc2)C1	·	·	·	15%	·	·
CC1Cc2ccccc2N1C(=O)c1cc2c(=O)n3ccccc3nc2n1C (stereo not drawn)	11%	-18%	12µM*	-9%	-30	?
CC(C)CNC(=O)C1COC2(CCN(C(=O)c3ccc(F)cc3)CC2)N1C(=O)c1ccccc1 (stereo not drawn)	·	·	·	16%	·	·
CC(C)Oc1ccc(NC(=O)c2cc3cc(Br)ccc3oc2=O)cc1	·	·	·	3%	·	·
C/C(=N\NC(=O)C1(C)CC1(Br)Br)c1ccc(NC(=O)c2ccc(C)o2)cc1 (stereo not drawn)	-9%	0%	13µM*	22%	51	18µM*
Cc1ccc(-c2nc3ccccc3[nH]2)cc1NC(=O)/C=C/c1ccco1	?	?	?	-30%	?	16µM*
O=C(c1ccccn1)N1CCn2c(nnc2-c2cccnc2)C1	·	·	·	14%[176 µM]	·	·
O=[N+]([O-])c1ccc(S(=O)(=O)Nc2nc3ccccc3nc2Nc2ccccc2)cc1	0%	6%	3.3µM*	0%	-73*	2.9µM*
O=C1CCCC2=C1C1(CCCCC1)N=C(Nc1nc3ccccc3s1)N2	-3%	16%	18µM*	-4%	27	?
CN1CCC(NC(=O)CCC[C@@H]2[C@H]3CCCN4CCC[C@@H](CN2C)[C@@H]34)CC1	·	·	·	43%	·	·
CCOC(=O)C1=CCN(S(=O)(=O)c2ccc(F)cc2)C1c1cccc(Cl)c1 (stereo not drawn)	-15%	-10%	-20%	-18%	15	?
CC(=O)N1N=C(c2cccc(NS(C)(=O)=O)c2)CC1c1ccc2nccnc2c1 (stereo not drawn)	·	·	·	26%	·	·
SMILES	HT1080 IDH1KD tx	HT1080-NT tox	DT40 TDP1 CPT	ALOX12 inh	IL1B secr inh	TDP1 cell noCPT
C1CC(COCCc2noc(C3CNC3)n2)CCO1	·	·	·	68%	·	·
COc1cc(/C=N/NC(=O)c2c(C)nnn2-c2nonc2N)ccc1O	-24%	?	4%	-11%	-1	-9%
Fc1ccc(-c2cnc3n2C[C@H](CNCc2ccc4c(c2)OCO4)OC3)cc1	·	·	·	22µM*	·	·
Nc1nc(Cl)nc2ccc(Br)cc12	-8%	-9%	?	-3%	22	12µM*
CCOc1ccc(-n2cc(C(=O)N3CCC(C)CC3)c3cc(OC)c(OC)cc3c2=O)cc1	-10%	6%	16µM*	0%	-17	15µM*
CCC1c2ccsc2CCN1C(=O)/C=C/c1sccc1C (stereo not drawn)	·	·	·	15%	·	·
COc1ccc(OC)c(-c2csc(NC(=O)C3=NN(c4ccccc4)C(=O)CC3)n2)c1	-16%	-14%	-23%	-6%	52	21µM*
O=C(Nc1cccc(OC(F)(F)F)c1)C1Cc2c(-c3ccccc3Oc3ccccc3)ccnc2O1 (stereo not drawn)	?	?	?	-7%	-11	?
CCOc1cccc(CNC(=O)[C@H]2CCC[C@H]2NC(=O)c2ccc(OC)nc2)c1	·	·	·	9%	·	·
CSc1ccccc1NC(=O)c1cc(-c2cccnc2)nc2ccc(Br)cc12	2%	-4%	?	0%	?	21µM*
CC(C)C(=O)Nc1cccc(-c2cn3ccccc3n2)c1	17%	16%	-9%	-19%	0	1%
O=C(CN(Cc1ccccc1)C(=O)c1cccc([N+](=O)[O-])c1)Nc1c(Cl)cc(Cl)cc1Cl	-15%	-16%	8.2µM*	5%	-1	12µM*
CCCC(C)C(=O)Nc1nc(C)c(-c2csc(Nc3ccccc3OC)n2)s1 (stereo not drawn)	0%	2%	16µM*	45µM*	3	23µM*
CC(C)COC(=O)N1CCCCC1c1cc(C(=O)Nc2ccc3c(c2)OCO3)no1 (stereo not drawn)	-17%	-26%	-58%	6%	-19	-51%
COc1ccc(N/C(N)=N/c2nc(C)cc(C)n2)cc1	2%	3%	-21%	-5%	82	?
